Among all 1,200 compounds or so, about 15 (1%) were called active. Where a call stands in place of a potency, no number is given. About 7% were inconclusive and are not listed. The call rests on the fitted dose curve; in most records, active means well fitted activation curve with a large enough effect; inconclusive means small, poorly fitted or top-dose-only effect; inactive means flat fitted curve, though single readings scatter. The sample as a whole holds a higher share of actives than the screen did.
Potency means the concentration at half of the fitted maximal effect.

Chain of Beta-2 adrenergic receptor (Homo sapiens) (P07550 whole entry, looked up): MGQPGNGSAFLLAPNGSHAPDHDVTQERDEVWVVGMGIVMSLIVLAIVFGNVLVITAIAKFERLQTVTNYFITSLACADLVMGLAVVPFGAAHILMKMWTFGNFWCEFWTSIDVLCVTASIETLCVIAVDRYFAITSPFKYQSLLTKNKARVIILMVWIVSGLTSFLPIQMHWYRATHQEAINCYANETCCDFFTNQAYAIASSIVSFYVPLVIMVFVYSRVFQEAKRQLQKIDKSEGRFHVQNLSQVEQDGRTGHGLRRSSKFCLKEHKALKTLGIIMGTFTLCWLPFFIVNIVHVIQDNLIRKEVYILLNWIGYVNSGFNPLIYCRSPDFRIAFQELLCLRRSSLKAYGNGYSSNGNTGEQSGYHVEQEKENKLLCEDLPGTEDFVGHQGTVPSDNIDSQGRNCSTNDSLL

For this assay, the target named is Beta-2 adrenergic receptor (Homo sapiens) (UniProt P07550). Briefly: qHTS assay of beta-arrestin-biased ligands of beta2-adrenergic receptor: Hit Validation. Particulars: cell-based beta-arrestin recruitment to beta2AR; Potency: activation; series mostly up to 46.1 µM. From the text:
The concept of biased agonism is an emerging concept of molecular pharmacology which proposes that seven transmembrane receptors (7TMRs) or G protein-coupled receptors (GPCRs), exist in multiple signaling conformations and complexes and that ligands (either agonists or antagonists) can induce signaling biased responses for distinct signal transduction cascades.
Furthermore, accumulating evidence over the last decade has drawn attention to a novel function of beta-arrestins as signal transducers that scaffold various signaling molecules upon activation of 7TMRs. […] This beta-arrestin-biased signaling presumably leads to distinct physiological outcomes from those by G protein activation.
Additionally, the active receptor conformations which […] on this beta-arrestin signaling are likely different from those activating G protein signaling
The goal of this screening project will be to discover and optimize novel beta-arrestin-biased ligands for beta2-AR signaling. A luminescent cell-based assay for beta2-AR-mediated agonism, known as the Tango assay, has been validated in which ligand binding of a recombinant beta2-AR and subsequent recruitment of a recombinant beta-arrestin lead to the release of the transcriptional activator tTA, which upregulates transcription of a tTA-responsive luciferase gene.
NIH Molecular Libraries Probe Production Network [MLPCN]
NIH Chemical Genomics Center [NCGC]
PI: Bryan Roth (UNC) and Bob Lefkowitz (Duke)
NCGC Assay Protocol Summary:
Tango cells were dispensed into white, solid, tissue-culture-treated 1536-well plates at 1500 cells/well in DMEM, containing 1% fetal bovine serum (FBS). Then, 23 nL of compounds or DMSO were delivered to each well using a pin tool. Plates were incubated at 37 degrees C, 5% CO2 for 18 hr. Then 2.5 uL luminescent substrate mix (in-house prepared: 150 mM Tris-Cl, pH 7.6, 3 mM MgCl2, 1% Triton X-100, 5 mM DTT, 0.5 mM CoA, 0.15 mM ATP, 0.44 mM D-luciferin, final concentrations) was added to each well. Plates were then incubated for 15 minutes at room temperature, and subsequently measured on a ViewLux plate reader for luminescent signal using a clear filter with a 10 second exposure and 2x binning. The %Activity was determined from the corrected luminescence values.
Concentration-response curves were fitted to the signals arising from the resulting luminescence. The concentration-effect curves were then classified based on curve quality (r2), response magnitude and degree of measured activity, and compounds were subsequently categorized based on their curve class.
Keywords: biased agonism, beta2-AR, beta-arrestin, GPCR, 7TMR, Tango, luminescence, MLSMR, MLPCN, NIH Roadmap, qHTS, NCGC
Background: Quantitative high-throughput screening tests each substance at several concentrations.
For `O=C(O)CCC(=O)N1N=C(c2ccccc2)CC1c1ccc2nccnc2c1` (configuration not stated), the Potency entry was “inactive”.
Regarding `COc1ccc(CNc2nc(SCC(=O)NCc3ccco3)nc3ccccc23)cc1`, the Potency entry was “inactive”.
Then `COC(=O)CSc1ccc2nnc(-c3ccc(OC)c(OC)c3)n2n1`, with “inactive”.
In the case of `FC(F)(F)c1cc(Nc2ccccc2)nc(-c2ccccn2)n1`, the Potency entry is “inactive”.
As for `C/C(CCC1CC(C)(C)OC1=O)=N\NC(N)=S` (configuration not stated), the entry is “inactive”; as for `CCNC(=S)N/N=C/c1cccs1`, “inactive”; as for `CCC(Sc1nc2ccsc2c(=O)n1-c1ccc(Cl)c(C)c1)C(=O)NCc1ccco1` (configuration not stated), “inactive”.
Then `CCC(=O)N1CCC2(CC1)Oc1ccc(Cl)cc1C(=O)C21CC(c2ccccc2)=NO1` (configuration not stated), with 20.6 µM (active); and `COc1ccc(CN2CCCC(C(=O)c3ccc(Cl)cc3)C2)cc1Cn1cccn1` (configuration not stated), with “inactive”.
Then `COc1ccc(C(=O)C2CCCN(Cc3cnc(N4CCCC4)s3)C2)cc1OC` (configuration not stated), with “inactive”; and `Fc1ccccc1NC(=S)Nn1cnnc1`, with “inactive”.
`CN(C)NC(=S)Nc1ccc(Cl)cc1`: the Potency entry was “inactive”.
Then `O=C(CNCc1ccccc1Cl)Nc1ccc2c(c1)OCCO2`, with “inactive”; and `Cc1cc(/C=N/NC(N)=S)c(C)n1-c1ccc(Br)cc1`, with “inactive”.
Turning to `CN=C(c1ccc(C)cc1)n1c(=S)nc(-c2ccc(C)cc2)n(C)c1=S`, the Potency result is “inactive”.
Then `Cc1cccc(N=C2NC(=O)/C(=C/c3cccs3)S2)c1`, with “inactive”; and `O=C(N/N=C/c1cccs1)c1cncc(Br)c1`, with “inactive”.
On to `Cc1ccc2c(c1)C(=O)N1[C@H]3c4ccccc4OC[C@@H]3[C@H](c3ccccc3)[C@]1(C)C(=O)N2`, for which the Potency result was “inactive”.
For `Clc1cccc(Cl)c1C1Nc2cccc3cccc(c23)N1`, the Potency entry is “inactive”.
Then `CCNC(=S)NNc1nncc2ccccc12`, with “inactive”; and `S=C(N/N=C/c1ccco1)NC1CC2CCC1C2` (configuration not stated), with “inactive”.
As for `CCOC(=O)C(Sc1cc(-c2ccccc2)nc2ncnn12)C(C)=O` (configuration not stated), the entry is “inactive”; as for `CCN1CCN(C(=S)NC(=O)c2cccc(Br)c2)CC1`, “inactive”; as for `CC(C)(O)C(=O)NN(C(=O)c1ccccc1)c1ccc2ccccc2c1`, “inactive”.
Take `COC(=O)N1C(=O)[C@@](c2ccc(OC)cc2)(C(C)C)N1C(=O)OC`: the Potency result was “inactive”.
In the case of `COc1ccc(C2=NN(C(=O)/C=C/c3ccccc3)C(c3ccccc3)C2)c(OC(C)=O)c1` (configuration not stated), the Potency entry is “inactive”.
For the molecule `CCOc1ccc(N(CC(=O)Nc2cccnc2)S(=O)(=O)c2ccc(C)cc2)cc1`, the Potency result is “inactive”.
Then `O=C(OCC1CC(c2ccccc2)=NO1)c1ccco1` (configuration not stated), with “inactive”.
As for `COc1ccc2nc(NC(=S)N(C)C)sc2c1`, the entry is “inactive”; as for `CC1S/C(=N/N=C2CCCCC2)NC1=O` (configuration not stated), “inactive”; as for `CNc1cc(C)nc(-n2nc(C)cc2C)n1`, “inactive”.
In the case of `Cc1nn(-c2ccccc2)c(C)c1/C=N/NC(=O)CSc1nnc(SCc2ccccc2Cl)s1`, the Potency entry is “inactive”.

Source of the values: PubChem BioAssay AID588463 (National Center for Advancing Translational Sciences (NCATS), 2011).
